The values that follow come from PubChem BioAssay (NCATS).

In assay [1] the target is Lysosomal acid glucosylceramidase (Homo sapiens) (UniProt P04062). As to the kind of experiment: Glucocerebrosidase-p2 (AID 348; in the data active = potency below about 10 µM; also: potency is read from the fitted curve at half-maximal effect). Particulars: purified GBA, blue fluorogenic substrate, 40 min. The method in brief:
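Normal human glucocerebrosidase (0.2 nM) with blue fluorogenic substrate (80 uM final) in citrate/phosphate pH 5.9 with 10mM sodium taurocholate, 0.01% tween-20; 40 min RT, NaOH/glycine stop; fluorescence Ex 365/Em 440; AC50 from a titration from 0.6 nM upwards.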

Assay [2] in a line: AP1 Signaling Pathway (AID 357). Also: % is scaled to controls: 0 for no effect and ±100 for the full control effect. As to conditions: ME-180 AP-1-bla reporter, EGF-induced, beta-lactamase ratio, 5 h; at 7.69 µM (top of the series) unless noted. The method in brief: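 ME-180 cells with beta-lactamase reporter under AP-1 response element, stimulated with EC50 EGF; compounds tested in titration series, 5 h at 37 °C. CCF4 substrate added 2.5 h at room temperature; 460/530 nm emission ratio gave %activity and AC50.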

In assay [3] the target is Cytochrome P450 1A2 (Homo sapiens) (UniProt P05177). As to the kind of experiment: p450-cyp1a2 (AID 410; calls by dose curve; also: potency is read from the fitted curve at half-maximal effect). As to conditions: recombinant CYP1A2, luciferin-ME demethylation, luminescence; series mostly up to 57 µM. Put shortly: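 O-Demethylation of luciferin 6' methyl ether by human CYP1A2 is monitored as luciferase luminescence. Substrate sits at Km (100uM); enzyme is 20nM. Values are scaled to 57 uM furafylline as maximal inhibition.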
Cytochrome P450 1A2 (Homo sapiens), sequence (P05177 whole entry, looked up): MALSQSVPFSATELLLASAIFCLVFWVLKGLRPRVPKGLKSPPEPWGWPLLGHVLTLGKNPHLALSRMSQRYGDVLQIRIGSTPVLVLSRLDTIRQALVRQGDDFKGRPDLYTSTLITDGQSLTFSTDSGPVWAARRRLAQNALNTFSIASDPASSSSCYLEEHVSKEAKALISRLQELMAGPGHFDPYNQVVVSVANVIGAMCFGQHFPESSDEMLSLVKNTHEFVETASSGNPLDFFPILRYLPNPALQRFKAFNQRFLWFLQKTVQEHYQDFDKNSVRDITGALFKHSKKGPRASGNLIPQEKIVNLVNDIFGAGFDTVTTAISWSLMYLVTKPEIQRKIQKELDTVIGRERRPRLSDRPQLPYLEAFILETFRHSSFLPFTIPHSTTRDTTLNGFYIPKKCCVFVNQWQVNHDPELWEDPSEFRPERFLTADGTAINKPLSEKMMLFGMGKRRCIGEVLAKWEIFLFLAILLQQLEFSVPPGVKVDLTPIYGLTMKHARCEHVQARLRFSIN

The nature of assay [4]: NFAT Signaling Pathway (AID 444).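 Also: carbachol stimulus at about its EC50 of 1 µM final; % is scaled to controls: 0 for no effect and ±100 for the full control effect.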 Particulars: Jurkat NFAT-bla M1, carbachol, beta-lactamase ratio, 5 h; at 7.69 µM (top of the series) unless noted. Put shortly:
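Jurkat cells with NFAT-driven β-lactamase reporter and co-expressed M1 receptor, stimulated with carbachol (final 1 uM, ~EC50), compound titration, 5 h at 37 °C. CCF4 loaded 1 h at RT; 460/530 nm ratio gave %activity and AC50.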

Assay [5] has as its target Glucocorticoid receptor (Homo sapiens) (UniProt P04150). As to the kind of experiment: GR-GFP Redistribution (AID 450;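 active = compounds whose dose series gives a full or clear partial fitted curve of increased nuclear translocation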; also: potency is read from the fitted curve at half-maximal effect). As to conditions: U2OS GR-GFP nuclear translocation, laser cytometry, 2 h.
Assay [6] shares this target. The assay is described as follows: GR-EFC Redistribution (AID 451; calls by dose curve; also: potency is read from the fitted curve at half-maximal effect). As to conditions: CHO-K1 GR-EFC translocation, beta-gal luminescence, 2 h. Put shortly: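 CHO-K1 cells expressing nuclear EA and GR-ED fragments of b-gal; compounds titrated up to 46 uM final, 2 h at 37 C. GR nuclear translocation read as complemented b-gal luminescence after 1 h RT detection.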
For assay [7], the target named is Mitogen-activated protein kinase 10 (Mus musculus) (UniProt Q61831). The assay is described as follows: JNK3 AlphaScreen Assay (AID 530).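 Also: kinase came from lysate of stimulated human HepG2 cells; signal reports phosphorylation of biotinylated GST-cJun 1-79 at Ser73 with 10 µM ATP; % is scaled to controls: 0 for no effect and ±100 for the full control effect.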 As to conditions: JNK3 lysate, c-Jun phosphorylation; series mostly up to 57.1 µM. Put shortly: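 Activity was read by AlphaScreen after JNK3-containing HepG2 lysate (cytokine pre-activated) phosphorylated biotinylated GST-cJun with 10 uM ATP at room temperature. Phospho-Ser73 cJun antibody with Protein-A acceptor beads provided detection.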

In assay [8] the target is Cytochrome P450 3A4 (Homo sapiens) (UniProt P08684). The assay is described as follows: qHTS Assay for Activators of Cytochrome P450 3A4 (AID 885; active = well fitted curve in the direction sought with a large enough effect; an effect the other way counts as inactive or inconclusive; also: nearly all actives have a fitted effect of over 65% in size; also: potency is read from the fitted curve at half-maximal effect). Particulars: recombinant CYP3A4, Luciferin-PPXE luminescence, 60 min; series mostly up to 57.1 µM. The method in brief:
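Human CYP3A4 dealkylates Luciferin-PPXE to luciferin, which luciferase detection converts to light. Substrate was at its KM (25uM), buffer 200mM KPO4, reaction 60 min at RT.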
Background: In qHTS, concentration-response curves come from the screen itself.

A short description of assay [9]: Primary qHTS for small molecule stabilizers of the endoplasmic reticulum resident proteome: Secreted ER Calcium Modulated Protein (SERCaMP) assay (AID 1508630; active = well fitted curve in the direction sought with a large enough effect; an effect the other way counts as inactive or inconclusive; also: % is scaled to controls: 0 for no effect and ±100 for the full control effect). As to conditions: SH-SY5Y GLuc-SERCaMP (Gaussia luciferase released on ER calcium loss) secretion, thapsigargin, luminescence; series mostly up to 38.4 µM. The method in brief:
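The SH-SY5Y reporter protocol was run at 3 concentrations up to 38.3 uM (primary) or 11 concentrations (follow-up): 16 h compound, 100 nM thapsigargin for 4 h, then extracellular luciferase luminescence.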

The nature of assay [10]: Stat Signaling Pathway (AID 446). As to conditions: ME-180 (cervical carcinoma) SIE beta-lactamase reporter, IL-6 stimulated, 5 h; at 7.69 µM (top of the series) unless noted. Put shortly:
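Normalization used AC90 stimulation (300 pM IL-6) and AC90 inhibition (125 nM pan-JAK inhibitor at 40 pM IL-6). The underlying signal is SIE-driven beta-lactamase in ME-180 cells after 5 h IL-6 exposure with compound.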

For assay [11], the target named is 3',5'-cyclic-AMP phosphodiesterase 4B (Homo sapiens) (UniProt Q07343). The assay is described as follows: qHTS Assay for Inhibitors of PDE-IV (AID 607; active = well fitted activation curve with a large enough effect in the main read-out, with a control signal flat, not every such curve was filed as active; also: % of control where 0% means no effect). As to conditions: HEK293 ACTOne CNG channel cells, membrane potential fluorescence; series mostly up to 22.9 µM. The method in brief: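 HEK293 ACTOne cells with CNG channel (1000/well), endogenous PDE4; membrane potential dye, compounds up to 22.9 uM final. Fluorescence Ex 535/Em 590; RO 20-1724 (100 uM final) as reference.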
3',5'-cyclic-AMP phosphodiesterase 4B (Homo sapiens), sequence (Q07343 whole entry, looked up): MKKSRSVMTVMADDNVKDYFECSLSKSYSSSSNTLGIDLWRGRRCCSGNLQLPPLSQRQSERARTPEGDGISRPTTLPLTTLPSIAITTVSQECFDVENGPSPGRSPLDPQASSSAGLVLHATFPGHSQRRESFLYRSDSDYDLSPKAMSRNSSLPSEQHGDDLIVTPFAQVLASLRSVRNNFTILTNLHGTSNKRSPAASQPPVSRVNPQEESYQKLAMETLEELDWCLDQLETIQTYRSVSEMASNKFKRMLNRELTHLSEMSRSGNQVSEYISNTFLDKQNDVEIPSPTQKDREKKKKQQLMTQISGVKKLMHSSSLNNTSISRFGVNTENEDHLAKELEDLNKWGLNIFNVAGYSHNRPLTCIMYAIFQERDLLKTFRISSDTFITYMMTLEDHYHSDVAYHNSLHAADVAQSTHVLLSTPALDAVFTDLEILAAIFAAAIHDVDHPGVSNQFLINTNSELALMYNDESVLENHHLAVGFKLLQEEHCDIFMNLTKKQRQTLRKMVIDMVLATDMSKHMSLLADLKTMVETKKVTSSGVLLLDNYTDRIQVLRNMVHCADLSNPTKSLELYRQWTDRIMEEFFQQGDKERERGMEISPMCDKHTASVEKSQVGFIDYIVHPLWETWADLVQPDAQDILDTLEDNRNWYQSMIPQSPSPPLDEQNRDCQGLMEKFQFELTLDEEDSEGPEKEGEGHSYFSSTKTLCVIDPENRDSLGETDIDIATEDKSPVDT

Assay [12] has as its target Cytochrome P450 3A4 (Homo sapiens) (UniProt P08684). The assay is described as follows: qHTS Assay for Inhibitors and Substrates of Cytochrome P450 3A4 (AID 884; active = well fitted curve in the direction sought with a large enough effect; an effect the other way counts as inactive or inconclusive; also: potency is read from the fitted curve at half-maximal effect; nearly all actives have a fitted effect of over 50% in size). Particulars: recombinant CYP3A4, Luciferin-PPXE luminescence; series mostly up to 57.1 µM. Put shortly:
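Luminescent readout of luciferin produced by CYP3A4 (20 nM) dealkylation of Luciferin-PPXE, 25 uM (its KM). NADPH-driven reaction ran 60 min at RT after 10 min compound preincubation; data scaled to 57 uM ketoconazole as 100% inhibition.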

Values without a mark were called inactive. Records with an inconclusive call do not appear. Active and inactive are the calls of the source. Unless noted, calls follow the shape of the dose curve; as a rule, active = well fitted curve in either direction with a large enough effect (not every such curve was filed as active); inconclusive = small, poorly fitted or top-dose-only effect, or another doubt; inactive = flat fitted curve, though single readings scatter.

Cytochrome P450 3A4 (Homo sapiens), sequence (P08684 whole entry, looked up): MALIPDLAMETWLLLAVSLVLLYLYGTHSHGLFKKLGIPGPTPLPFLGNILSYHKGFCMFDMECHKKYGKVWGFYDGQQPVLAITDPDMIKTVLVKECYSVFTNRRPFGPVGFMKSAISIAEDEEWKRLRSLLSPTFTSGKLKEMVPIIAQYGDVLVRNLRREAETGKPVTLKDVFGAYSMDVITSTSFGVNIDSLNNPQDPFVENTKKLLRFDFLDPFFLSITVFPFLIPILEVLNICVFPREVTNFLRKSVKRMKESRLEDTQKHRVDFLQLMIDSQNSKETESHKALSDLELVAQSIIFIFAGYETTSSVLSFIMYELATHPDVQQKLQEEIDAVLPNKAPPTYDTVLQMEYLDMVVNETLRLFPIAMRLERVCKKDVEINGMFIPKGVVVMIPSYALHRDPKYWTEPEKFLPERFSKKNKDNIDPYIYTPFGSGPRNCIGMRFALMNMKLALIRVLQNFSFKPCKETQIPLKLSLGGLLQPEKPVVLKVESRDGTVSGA
Glucocorticoid receptor (Homo sapiens), sequence (P04150 whole entry, looked up, the tested form may be a part): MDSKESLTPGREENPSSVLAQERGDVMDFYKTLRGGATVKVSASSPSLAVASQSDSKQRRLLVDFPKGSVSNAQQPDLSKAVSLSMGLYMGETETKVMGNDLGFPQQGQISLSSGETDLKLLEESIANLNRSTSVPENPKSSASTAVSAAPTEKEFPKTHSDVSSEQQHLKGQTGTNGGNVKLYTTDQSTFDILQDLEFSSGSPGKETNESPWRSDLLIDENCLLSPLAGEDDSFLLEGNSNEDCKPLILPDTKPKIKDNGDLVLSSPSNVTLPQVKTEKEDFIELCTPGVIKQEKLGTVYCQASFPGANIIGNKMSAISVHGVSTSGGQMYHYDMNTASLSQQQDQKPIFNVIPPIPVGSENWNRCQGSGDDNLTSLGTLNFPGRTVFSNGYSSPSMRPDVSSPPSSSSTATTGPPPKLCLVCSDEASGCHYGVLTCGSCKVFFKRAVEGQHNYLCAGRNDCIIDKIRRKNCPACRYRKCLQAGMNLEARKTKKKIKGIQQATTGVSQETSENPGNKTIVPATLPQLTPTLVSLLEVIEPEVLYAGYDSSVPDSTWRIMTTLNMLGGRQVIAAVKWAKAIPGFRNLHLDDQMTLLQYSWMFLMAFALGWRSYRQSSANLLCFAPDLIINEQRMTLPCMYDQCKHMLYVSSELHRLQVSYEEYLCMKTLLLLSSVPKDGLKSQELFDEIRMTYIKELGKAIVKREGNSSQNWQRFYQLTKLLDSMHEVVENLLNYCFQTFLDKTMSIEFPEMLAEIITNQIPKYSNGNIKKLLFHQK
Lysosomal acid glucosylceramidase (Homo sapiens), sequence (P04062 whole entry, looked up): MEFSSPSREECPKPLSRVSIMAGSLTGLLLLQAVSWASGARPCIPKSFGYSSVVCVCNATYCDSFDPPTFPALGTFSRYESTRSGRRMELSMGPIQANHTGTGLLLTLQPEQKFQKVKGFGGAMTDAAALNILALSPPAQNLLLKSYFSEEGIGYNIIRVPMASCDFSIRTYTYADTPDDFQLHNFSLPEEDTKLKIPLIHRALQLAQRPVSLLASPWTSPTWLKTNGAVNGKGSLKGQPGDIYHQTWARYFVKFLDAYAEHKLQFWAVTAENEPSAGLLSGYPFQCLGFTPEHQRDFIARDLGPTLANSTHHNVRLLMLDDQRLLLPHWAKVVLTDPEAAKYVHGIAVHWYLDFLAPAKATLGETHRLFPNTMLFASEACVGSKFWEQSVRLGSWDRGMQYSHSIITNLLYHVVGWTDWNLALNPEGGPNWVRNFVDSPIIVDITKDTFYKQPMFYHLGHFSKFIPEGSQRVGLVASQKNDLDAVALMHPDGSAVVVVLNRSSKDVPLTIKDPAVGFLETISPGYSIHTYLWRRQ

For the compound `O=c1c(-c2ccc(F)c(F)c2)nc2cncnc2n1-c1ccccc1`, the Potency in assay [1] is over 11.4 µM; in assay [3], 12.6 µM (active); in assay [5], over 9.22 µM; in assay [6], over 46 µM. Also, the figures for the activity change, negative = inhibition in [2] and in assay [4] were -19.9% and 3.06%, respectively. Further, the Potency entry in [7] and in [8] was “inactive” throughout. Also, the result in assay [9] was inactive.
Take `CCNc1ncc2nc(-c3ccc(OC)cc3)c(=O)n(-c3ccc(OC)cc3)c2n1`: the results for the Potency in assay [1], in [5] and in assay [6] were over 11.4 µM, over 9.22 µM and over 46 µM, respectively. Besides, the activity change, negative = inhibition in assay [2] was -16%; in [4], -5.13%. The Potency result in [3], in [7] and in [8] was “inactive” throughout. For the same compound, the outcome in assay [9] was inactive.
On to `Cn1cccc1C(=O)N1CCC2(CCCN(c3ccc(-c4ccccc4)cc3)C2)CC1`, for which the Potency in [1] was over 11.4 µM; in [3] it was 15.8 µM (active); in assay [6], over 46 µM. Moreover, the results for the activity change, negative = inhibition in assay [2] and in assay [4] were 15.7% and -14.9%, respectively. The activity, negative = inhibition in assay [10] is 3.39%. Also, in assay [11], the Potency result was “inactive”. Moreover, the result in [9] was inactive.
As for `O=C(c1cnccn1)N1CCC2(CC1)CN(c1cccc(-c3ccccc3)c1)C2`, the results for the Potency in assay [1], in assay [3] and in assay [6] were over 11.4 µM, 15.8 µM (active) and over 46 µM, respectively. Moreover, the activity change, negative = inhibition in assay [2] is -8.05%; in assay [4], -5.73%. Further, the Potency entry in assay [11] and in assay [8] was “inactive” in each case. Also, the outcome in assay [9] was inactive.
In the case of `N#Cc1cccc(NC(=O)N2CC[C@@]3(CCCN(S(=O)(=O)c4ccccc4)C3)C2)c1`, the Potency in assay [1] was over 11.4 µM; in [3], 25.1 µM (active); in assay [12] it was 3.16 µM (active). The activity change, negative = inhibition is -14% in assay [2] and 3.6% in assay [4]. Further, the activity, negative = inhibition in assay [10] was -7.29%. In addition, the Potency result in [7], in assay [11] and in [8] was “inactive” each time. For the same compound, the result in assay [9] was inactive.
With `COC(=O)N1CCC2(CC1)CCN(c1ncccn1)CC2`, the Potency in assay [1] is over 11.4 µM; in assay [6], over 46 µM; in assay [8], 15.8 µM (active). The activity change, negative = inhibition in assay [2] was 3.11%; in [4] it was -23.4%. Also, the Potency entry in [3], in assay [7] and in [11] was “inactive” each time. Further, the result in assay [9] was inactive.
`COc1ccc(NC(=O)N2CCCC3(CCN(C(=O)c4ccc(OC)cc4)CC3)C2)cc1`: the Potency in assay [1] is over 11.4 µM; in [6], over 46 µM. For the same compound, the activity change, negative = inhibition in [2] was -11.4%; in assay [4], 0.394%. For the same compound, the Potency result in [3], in assay [7], in assay [11] and in [8] was “inactive” in each case. Further, in [10], the activity, negative = inhibition was -3.96%. Besides, in [9], the outcome was inactive.
Take `O=C(c1ccco1)N1CCC2(CCCN(c3ccccn3)C2)CC1`: the Potency was over 11.4 µM in assay [1], 10 µM (active) in assay [3] and over 46 µM in assay [6]. Further, the activity change, negative = inhibition in assay [2] is -0.937%. Besides, the activity, negative = inhibition in [10] is -3.59%. Also, the Potency result in assay [7] and in assay [8] was “inactive” throughout. Besides, the result in assay [9] was inactive.
